The text below walks through data of PubChem BioAssay (EPA / NIEHS).

SMILES strings stand for the structures. Inconclusive results are not listed. Calls of active or inactive are those of the source. The calls were made as follows: active = hit-call score of the fitted dose curve at least 0.9, where 1 is the maximum; inconclusive = response in the unintended direction; inactive = score below 0.9.

In general, AC50 refers to the midpoint of the concentration-response curve, whichever way the signal moves.

Chain of human Thyroid Receptor alpha (THRa1), THRA (gene 7067) (P10827 whole entry, looked up): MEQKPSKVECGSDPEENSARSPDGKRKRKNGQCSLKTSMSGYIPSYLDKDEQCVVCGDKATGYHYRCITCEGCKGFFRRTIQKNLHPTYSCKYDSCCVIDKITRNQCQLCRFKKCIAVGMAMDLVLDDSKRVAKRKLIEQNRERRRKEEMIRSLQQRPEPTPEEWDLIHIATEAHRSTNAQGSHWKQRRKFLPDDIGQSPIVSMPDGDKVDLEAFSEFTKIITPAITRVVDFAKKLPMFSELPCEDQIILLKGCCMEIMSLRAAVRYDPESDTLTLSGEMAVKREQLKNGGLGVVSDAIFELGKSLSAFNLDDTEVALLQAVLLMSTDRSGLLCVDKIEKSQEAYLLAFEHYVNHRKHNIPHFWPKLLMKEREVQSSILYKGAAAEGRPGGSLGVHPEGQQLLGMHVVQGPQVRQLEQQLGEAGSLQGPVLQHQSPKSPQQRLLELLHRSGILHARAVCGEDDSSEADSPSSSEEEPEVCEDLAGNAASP

The assay has as its target human Thyroid Receptor alpha (THRa1), THRA (gene 7067) (UniProt P10827). The experiment in a line: ATG_THRa1_TRANS: Attagene TRANS-FACTORIAL HepG2 Assay for human Thyroid Receptor alpha (THRa1) (AID 2283014). As to the method: ATG_TRANS is a cell-based, multiplexed-readout assay that uses HepG2, a human liver cell line, with measurements taken at 24 hours after chemical dosing in a 24-well plate.ATG_THRa1_TRANS is one of 30 assay component(s) measured or calculated from the ATG_TRANS assay. It is designed to make measurements of mRNA induction, a form of inducible reporter, as detected with fluorescence intensity signals by Reverse transcription polymerase chain reaction (RT-PCR) and Capillary electrophoresis technology.Data from the assay component ATG_THRa1_TRANS was analyzed into 1 assay endpoint. This assay endpoint, ATG_THRa1_TRANS, was analyzed in the positive analysis fitting direction relative to DMSO as the negative control and baseline of activity. Using a type of inducible reporter, measures of mRNA for gain-of-signal activity can be used to understand the reporter gene at the transcription factor-level as they relate to the gene THRA. Furthermore, this assay endpoint can be referred to as a primary readout, because this assay has produced multiple assay endpoints where this one serves a reporter gene function. To generalize the intended target to other relatable targets, this assay endpoint is annotated to the nuclear receptor intended target family, where the subfamily is non-steroidal.
Human liver HepG2 cells are transiently transfected with multiple reporter transcription units (MRTUs) in 6-well plates using FuGene 6 reagent (Roche; 3 ml FuGene/1 mg DNA). The MRTU constructs are regulated by a cis-regulating element (promoter). […] A major difference between the CIS and TRANS system is that in CIS activities of endogenous TFs are measured, whereas the TRANS assay evaluates changes in activities of exogenous, chimeric NR-Gal4 proteins. […] At the end of 24 hour incubation, total RNA was isolated using TriZol reagent (Invitrogen). The isolated RNA is then reverse-transcribed using oligo(dT) primer and Mo-MLV reverse transcriptase (Invitrogen) with DNAse I (Ambion) treatment for 30 min. The one-tenth of the produced cDNA was amplified by PCR using Taq DNA polymerase (Invitrogen) and two reporter sequence-specific primers. The PCR products were fluorescently labeled by primer extension with 6-arboxyfluorescein (6-FAM) 5'-labeled reporter sequence-specific primer (2 min at 95 C, 20 s at 68 C and 10 min at 72 C) and these products were digested with 5U of HpaI (New England Biolabs) for 2h at 37 C. The fragments were purified using Qiaquick PCR columns (Qiagen), analyzed on an ABI 3130xL genetic analyzer (Applied Biosystems) with peak positions identified by using a set of X-rhodamine (ROX)-labeled MapMarker1000 molecular weight standards (BioVentures). The raw capillary electrophoresis data was processed using Attagraph software (Attagene).
Turning to `O=C=Nc1ccc(Cl)cc1`, the compound was called inactive.
The same measure, in the same setting: the value for `Cc1ccc(CCl)cc1` was “inactive”; that for `COC(=O)Nc1cccc(OC(=O)Nc2cccc(C)c2)c1` was “inactive”; that for `CCCCCCCCCCCCCl` was “inactive”.
Same read-out and setting: the value for `O=C(Nc1ccc(Br)cc1)c1cc(Br)cc(Br)c1O` was “inactive”; that for `Nc1c(Oc2ccccc2)cc(O)c2c1C(=O)c1ccccc1C2=O` was “inactive”.
As for `CC(=O)CN(CC(C)=O)N=O`, the outcome was inactive.
Take `CC(C)(C)c1ccccc1O`: the compound was classed as inactive.
Still for that read-out and setting: then `c1cc[c]([Sb]([c]2ccccc2)[c]2ccccc2)cc1`, with “inactive”.
As for `O=C(O)c1cc(I)cc(I)c1I`, the call was inactive.
On to `N#Cc1ccccc1N`, for which the compound was classed as inactive.
Same read-out and setting: the value for `O=C(O)COc1ccc(Cl)cc1` was “inactive”; that for `CC(C=O)Cc1ccc2c(c1)OCO2` (stereo not given) was “inactive”; that for `Clc1ccc(C(Cl)(Cl)Cl)cn1` was “inactive”.
On the same count and under the same terms, then `CCC[CH2][Sn]([CH2]CCC)([CH2]CCC)[CH2]CCC`, with “inactive”; and `CC(C)N(C(=O)CCl)c1ccccc1`, with “inactive”; and `C[C@@H]1O[C@@H](O[C@H]2C[C@@H](O)[C@]3(CO)[C@H]4[C@H](O)C[C@]5(C)[C@@H](C6=CC(=O)OC6)CC[C@]5(O)[C@@H]4CC[C@]3(O)C2)[C@H](O)[C@H](O)[C@H]1O`, with “inactive”.
On the same count and under the same terms, the value for `C=CC(=O)NC(C)(C)CC(C)=O` was “inactive”; that for `CC(C)(c1ccccc1)c1cc(-n2nc3ccccc3n2)c(O)c(C(C)(C)c2ccccc2)c1` was “inactive”.
On to `O=C(NC(=O)c1c(F)cccc1F)Nc1cc(Cl)c(Oc2ncc(C(F)(F)F)cc2Cl)c(Cl)c1`, for which the compound was called inactive.
The same measure, in the same setting: the value for `CC(C)CC(C)(c1ccc(O)cc1)c1ccc(O)cc1` was “inactive”; that for `O=c1oc2ccccc2c(O)c1C(CC(O)c1ccc(-c2ccc(Br)cc2)cc1)c1ccccc1` (stereo not given) was “inactive”.
Still for that read-out and setting: the value for `c1ccc2sc(SNC3CCCCC3)nc2c1` was “inactive”; that for `Nc1cccnc1` was “inactive”; that for `Cc1ccccc1OP(=O)(Oc1ccccc1)Oc1ccccc1` was “inactive”.
With `OC[P+](CO)(CO)CO`, the result was inactive.
Turning to `CCCCN(CCCCO)N=O`, the result was inactive.
`OCC(c1ccc(Cl)cc1)c1ccc(Cl)cc1`: the call was inactive.
On the same count and under the same terms, the value for `O=C/C(Cl)=C(/Cl)C(=O)O` was “inactive”.
For `CCOC(=O)CC(=O)CCl`, the half-maximal activity concentration (AC50) was 100 µM (active).
With `O=C(O)C1(c2ccc3c(c2)OC[C@H](Cc2ccc(-c4ccccc4)cc2)[C@H]3O)CCCC1`, the compound was called inactive.
`CC(C)(COCC1CO1)COCC1CO1` (stereo not given): the compound was called inactive.
On the same count and under the same terms, then `CCC[CH2][Sn]([Cl])([Cl])[CH2]CCC`, with “inactive”; and `CC(C)O.CC(C)O.OCCN(CCO)CCO.OCCN(CCO)CCO.[Ti]`, with “inactive”; and `O=[N+]([O-])c1cccc2ccccc12`, with “inactive”.
On to `COP(=S)(OC)Oc1cc(Cl)c(I)cc1Cl`, for which the call was inactive.
On the same count and under the same terms, then `CCOP(=S)(OCC)Oc1ccc(Cl)cc1Cl`, with “inactive”; and `O=[N+]([O-])c1cc([As](=O)(O)O)ccc1O`, with “inactive”; and `CCOc1ccc(N)cc1`, with “inactive”.
Same read-out and setting: then `CCOP(=S)(OCC)SCSc1cc(Cl)ccc1Cl`, with “inactive”.
